Assay results taken from the supplement of paper PMC6555819.

What was measured:
Experiment in all cases: PBM binding z-score (relative to random genomic background probes); higher = stronger binding; sequences stand for … in GC…GCGATTGACAGCGTAGAATGAAGG
[1] = test system: PPARg:RXRa DBDmut IVT, anti-RXR (DBD mutation: RXRa K156A/R161A, NR concentration 270 nM, RXRa partner concentration 90 nM)
Summary of the method: (§1)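 Binding z-scores were set against random background probes. The data came from custom Agilent 4×180K protein-binding microarrays carrying double-stranded probes with 34-nt variable regions, incubated 1 h with ligand-free nuclear receptor dimers. Partner-specific antibodies detected binding, and scanned fluorescence was regression-normalized.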

[2] = test system: PPARg:RXRa IVT, anti-PPARg (NR concentration 270 nM, RXRa partner concentration 90 nM)
Summary of the method: as §1

[3] = test system: PPARg DBDmut:RXRa IVT, anti-PPARg (DBD mutation: PPARg1 K132A/R137A, NR concentration 270 nM, RXRa partner concentration 90 nM)
Summary of the method: as §1

[4] = test system: PPARg DBDmut IVT, anti-PPARg (DBD mutation: PPARg1 K132A/R137A, NR concentration 270 nM)
Summary of the method: as §1

[5] = test system: PPARg homodimer (NR concentration 180 nM)
Summary of the method: as §1

[6] = test system: PXR:RXRa (NR concentration 270 nM, RXRa partner concentration 90 nM)
Summary of the method: as §1

[7] = test system: PXR homodimer (NR concentration 270 nM)
Summary of the method: as §1

[8] = test system: RARa:RXR (NR concentration 270 nM, RXRa partner concentration 90 nM)
Summary of the method: as §1

[9] = test system: RARa homodimer (NR concentration 270 nM)
Summary of the method: as §1

[10] = test system: RARb:RXRa (NR concentration 270 nM, RXRa partner concentration 90 nM)
Summary of the method: as §1

[11] = test system: RARb homodimer (NR concentration 270 nM)
Summary of the method: as §1

[12] = test system: RARg:RXRa (NR concentration 270 nM, RXRa partner concentration 90 nM)
Summary of the method: as §1

[13] = test system: RARg homodimer (NR concentration 270 nM)
Summary of the method: as §1

[14] = test system: RXRa DBDmut IVT, anti-RXR (DBD mutation: RXRa K156A/R161A, NR concentration 90 nM)
Summary of the method: as §1

[15] = test system: RXRa homodimer (NR concentration 180 nM)
Summary of the method: as §1

[16] = test system: THRa:RXRa (NR concentration 90 nM, RXRa partner concentration 90 nM)
Summary of the method: as §1

[17] = test system: THRa homodimer (NR concentration 90 nM)
Summary of the method: as §1

[18] = test system: VDR:RXRa (NR concentration 270 nM, RXRa partner concentration 90 nM)
Summary of the method: as §1

[19] = test system: VDR homodimer (NR concentration 270 nM)
Summary of the method: as §1

Row | Sequence | PBM binding z-score [1] | PBM binding z-score [2] | PBM binding z-score [3] | PBM binding z-score [4] | PBM binding z-score [5] | PBM binding z-score [6] | PBM binding z-score [7] | PBM binding z-score [8] | PBM binding z-score [9] | PBM binding z-score [10] | PBM binding z-score [11] | PBM binding z-score [12] | PBM binding z-score [13] | PBM binding z-score [14] | PBM binding z-score [15] | PBM binding z-score [16] | PBM binding z-score [17] | PBM binding z-score [18] | PBM binding z-score [19]
1 | ATATGTAGGTTATCGGGTAATTCAGTTTGCGCAT | 7.14 | 7.39 | 1.87 | 2.29 | 2.19 | 1.23 | 1.15 | 1.11 | 1.97 | 1.02 | 0.9 | 0.94 | 0.821 | 0.617 | 1.05 | 1.29 | 1.26 | 1.54 | 1.3
2 | CGTCCAAGGTCCAGGTCAGTGAAAGAGACTCGAA | 0.342 | 0.512 | -0.921 | -0.937 | 0.811 | 0.618 | -0.111 | 0.904 | 0.0146 | 2.52 | 2.38 | 1.4 | 1.92 | 0.467 | 0.732 | 2.22 | 1.67 | 0.373 | 0.482
3 | CCTTACGGGTCAAGGTTACAGCACGGGTGGTACG | 2.05 | 3.96 | 0.601 | -0.0526 | 1.7 | 3.4 | -0.0469 | 4.47 | 0.176 | 4.45 | 3.8 | 5.07 | 4.96 | 0.498 | 5.42 | 3.38 | 1.09 | 3.34 | 1.19
4 | TCATATAGGTAAATGCTAGGTGAAAGACCGATCT | 3.73 | 2.45 | 1.16 | 1.31 | 1.02 | 0.594 | 0.174 | 0.931 | 0.867 | 0.44 | 0.314 | 0.683 | 0.454 | 1.44 | 1.15 | 1.32 | 0.328 | 0.73 | 0.112
5 | CCTGCTAGGTCAATGGTCAGCTAGAGCAGCTCGC | 4.03 | 3.86 | -0.82 | -0.691 | 1.03 | 0.552 | -0.638 | 1.5 | -0.363 | 3.71 | 2.68 | 3.14 | 3.81 | 1.45 | 2.19 | 2.33 | 0.515 | 0.675 | -0.262
6 | TCATATAGGTAATACAGGTTAAAGTCGGCATCTA | 4.34 | 3.27 | 1.19 | 1.83 | 1.52 | 1.32 | 0.749 | 1.97 | 1.97 | 0.992 | 0.936 | 0.979 | 0.696 | 2.04 | 1.63 | 1.35 | 0.204 | 1.88 | 0.629
7 | ACTCGTTGGTCAGCTGAGGTCACACACAATTCGG | 0.747 | 2.05 | -0.129 | 0.631 | 3.13 | 5.42 | 1.8 | 4.47 | 1.77 | 3.58 | 4.41 | 4.16 | 4.25 | 1.3 | 4.06 | 5.18 | 5.14 | 4.61 | 3.72
